Where “and” joins values, the source holds several entries; their conditions need not be identical. Identical values can stand only once. Out of some 4,300 compounds screened, about 60 (1%) were called active. The sample holds actives, similar compounds and a random draw of the others, so the mix is not that of the screen. A number with no mark means an inactive call.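 Rule for the calls: active = inhibition of labelled peptide binding to the formyl peptide receptor of at least 65%; inactive = the rest.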
What follows are compounds tested against fMet-Leu-Phe receptor (Homo sapiens) (UniProt P21462) (assay: FPR binders displacing fluorescent formyl peptide, primary screen, U937-FPR cells, fMLFK-FITC, flow cytometry (AID 362;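 for inhibition: plate controls were buffer control wells for no effect and unlabeled fMLFF blocking peptide for full effect; higher means less cell fluorescence so more probe displaced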)). Settings: fMLFK-FITC displacement; active compounds read high, concentration not given here.
Sequence of fMet-Leu-Phe receptor (Homo sapiens) (P21462 whole entry, looked up): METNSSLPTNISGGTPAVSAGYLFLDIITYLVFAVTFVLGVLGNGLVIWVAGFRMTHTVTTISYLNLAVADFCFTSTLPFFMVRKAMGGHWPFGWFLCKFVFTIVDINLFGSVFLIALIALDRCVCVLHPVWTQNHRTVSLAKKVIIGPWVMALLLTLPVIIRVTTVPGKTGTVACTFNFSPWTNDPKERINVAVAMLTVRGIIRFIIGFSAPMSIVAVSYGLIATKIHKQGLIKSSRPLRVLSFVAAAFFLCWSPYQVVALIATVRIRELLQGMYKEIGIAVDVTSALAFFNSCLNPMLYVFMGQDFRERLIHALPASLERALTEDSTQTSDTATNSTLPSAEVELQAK

| SMILES | inhibition |
| --- | --- |
| CCCCCCOC(=O)C1=C(C)NC(=O)NC1c1cc(OC)c(O)c(OC)c1 (configuration not stated) | inactive |
| COc1cc(C2C(C(=O)OC3CCCCC3)=C(C)NC3=C2C(=O)CCC3)cc(Cl)c1O (configuration not stated) | 24.3% |
| CC(C)C(C(=O)O)N1C(=O)/C(=C2/C(=O)N(C)c3ccccc32)SC1=S (configuration not stated) | 94.4% (active) |
| CC(C)C1Nc2c(C(=O)O)cccc2C(Nc2ccccc2C(=O)O)C1(C)C (configuration not stated) | 65.1% (active) and 89.9% (active) |
| CC(C)C(C(=O)O)n1c(O)c(C2=c3ccccc3=NC2=O)sc1=S (configuration not stated) | 106% (active) |
| CC(C)c1nnc(NC(=O)C(C(C)C)N2C(=O)c3ccccc3C2=O)s1 (configuration not stated) | 36.6% |
| CC(=O)Oc1ccc(C2Nc3c(C(=O)O)ccc([N+](=O)[O-])c3C3C=CCC32)cc1 (configuration not stated) | inactive |
| O=C(CSc1c2c(nc3ccccc13)CCCC2)Nc1ccc2c(c1)OCCO2 | inactive |
| CCCOC(=O)c1c(NC(=O)C2CCCCC2C(=O)O)sc2c1CCC2 (configuration not stated) | 47.3% |
| O=C(CSc1nc(-c2ccccc2)nc2c1CCCC2)N1CCOCC1 | inactive |
| CCCOCCOC(=O)C1=C(C)NC2=C(C(=O)C(C(=O)OC)C(C)C2)C1c1ccc(N(C)C)cc1 (configuration not stated) | 78.6% (active) |
| CC(C)CCn1c(CN2CCN(C(c3ccccc3)c3ccccc3)CC2)nc2c1c(=O)n(C)c(=O)n2C | inactive |
| CC1=C(C(=O)OC2CCCCC2)C(c2ccc(Cl)c([N+](=O)[O-])c2)C2=C(CCCC2=O)N1 (configuration not stated) | inactive |
| Cc1cc(NC(=O)C2CCCCC2C(=O)O)nn1Cc1ccc(Cl)cc1 (configuration not stated) | 3% |
| CCOC(=O)c1cc2c(=O)n3ccccc3nc2n(CC(C)C)c1=NC(=O)c1ccccc1OCC | inactive |
| O=C(O)c1ccc([N+](=O)[O-])c2c1NC(C(=O)O)C1CC=CC21 (configuration not stated) | inactive |
| CCOC(=O)Oc1ccc2c(=O)c(-c3ccccc3OC)c(C(F)(F)F)oc2c1 | 36.6% |
| CC(C)Cn1cc(C(=O)NCc2ccco2)c2c3ccccc3n(C)c2c1=O | inactive |
| CCOC(=O)c1cnc2cc(Cl)c(OC)cc2c1NCCC1=CCCCC1 | 0.9% |
| CC(C)CN(CC(C)C)S(=O)(=O)c1ccc(C(=O)Nc2cccc(-c3nc4ccccc4[nH]3)c2)cc1 | 4.7% |
| CC(=O)N1CCCc2cc(S(=O)(=O)NC(C(=O)NCc3cccs3)C(C)C)ccc21 (configuration not stated) | inactive |
| COc1cccc(C(=O)Oc2ccc(C(C3=C(O)CC(C)(C)CC3=O)C3=C(O)CC(C)(C)CC3=O)cc2OC)c1 | 86.9% (active) |
| CCOC(=O)C1C(c2cccc([N+](=O)[O-])c2)NC(=O)NC1(O)C(F)(F)F (configuration not stated) | inactive |

| SMILES | inhibition |
| --- | --- |
| COC(=O)c1c(-c2cc(C)ccc2C)csc1NC(=O)C1CCCCC1C(=O)O (configuration not stated) | 40.4% |
| CCOC(=O)c1ccc(-c2c(C(F)(F)F)oc3cc(O)c(CC)cc3c2=O)o1 | 79.1% (active) |
| CCCc1cc(=O)oc2cc(OC(C)=O)ccc12 | 17.6% |
| CCCOC(=O)c1c(NC(=O)C2CCCCC2C(=O)O)sc(C)c1C (configuration not stated) | 35.7% |
| COC(=O)C1C(=O)C2=C(CC1C)NC(C)=C(C(=O)OCCOC(C)C)C2c1ccc(N(C)C)cc1 (configuration not stated) | 79.4% (active) |
| CCCCOc1cc(OCCCC)c2c3c(c(=O)oc2c1)CCCC3 | inactive |
| CCOC(=O)C(CC)Oc1ccc2c3c(c(=O)oc2c1C)CCC3 (configuration not stated) | inactive |
| CCOC(=O)C1CCC(CN(Cc2ccc(Cl)cc2)S(=O)(=O)c2ccc([N+](=O)[O-])cc2)CC1 (configuration not stated) | inactive |
| COc1cc(C2C(C(=O)OC3CCCCC3)=C(C)NC3=C2C(=O)CC(C)(C)C3)cc(Cl)c1O (configuration not stated) | 10.9% |
| CCC(C)(C)C1CCc2c(sc(NC(=O)C3CCCCC3C(=O)O)c2C(=O)OC)C1 (configuration not stated) | 80.5% (active) |
| CCCOCCOC(=O)C1=C(C)NC2=C(C(=O)C(C(=O)OC)C(C)C2)C1c1ccc(C)o1 (configuration not stated) | 53.7% |
| CCOC(=O)C1CCN(C(=O)c2cn(CC(C)C)c(=O)c3cc(OC)c(OC)cc23)CC1 | 11.2% |
| Cc1sc(NC(=O)C2C3CCC(C3)C2C(=O)O)c(C(N)=O)c1-c1ccc(C(C)(C)C)cc1 (configuration not stated) | 82% (active) |
| O=C(O)c1cccc2c1NC(C(=O)O)C1CC=CC21 (configuration not stated) | 4.5% |
| CCCOC(=O)C1=C(C)NC2=C(C(=O)C(C(=O)OC)C(C)C2)C1c1ccc(N(C)C)cc1 (configuration not stated) | 23.6% |
| CCOC(=O)Oc1ccc2c(=O)c(Oc3cccc(C)c3)c(C(F)(F)F)oc2c1 | inactive |
| CCN(CC)CC(=O)N1CCCc2c1c(=O)oc1ccc(OC(C)=O)cc21 | inactive |
| COc1cc(C2C(C(=O)OC3CCCC3)=C(C)NC3=C2C(=O)CC(c2ccc(Cl)cc2)C3)ccc1OC(C)=O (configuration not stated) | 8.8% |
| CCOC(=O)c1c(NC(=O)C2C3CCC(C3=C(C)C)C2C(=O)O)sc2c1CCCCCCC2 (configuration not stated) | 95.1% (active) |
| COc1cc2c(C(=O)O)cn(CC(C)C)c(=O)c2cc1OC | inactive |
| Cc1ccn2c(NC(=O)C(C)(C)Oc3ccc(Cl)cc3)c(-c3cccs3)nc2c1 | 6% |
| COc1ccc(C(=O)NCC2(c3ccc(OC)c(OC)c3)CCCC2)cc1 | inactive |
| CC1(C)CC(=O)C2=C(C1)Nc1ncnn1C2c1ccc(OCc2ccccc2)cc1 (configuration not stated) | 7.5% |

| SMILES | inhibition |
| --- | --- |
| O=C(Nc1nccs1)c1cc(N2C(=O)C3C4CCC(C4)C3C2=O)ccc1Cl (configuration not stated) | inactive |
| CCCCOc1cc(OCCCC)c2c3c(c(=O)oc2c1)CCC3 | 92.8% (active) |
| CCOc1ccccc1C(=O)NC1(C(F)(F)F)C(=O)Nc2c1c(=O)[nH]c(=O)n2-c1ccc(C)cc1 (configuration not stated) | 65.3% (active) |
| O=C(O)C12CC3CC(C1)CC(n1cnc([N+](=O)[O-])n1)(C3)C2 | inactive |
| CCOC(=O)c1c(NC(=O)C2CCCCC2C(=O)O)sc(C)c1-c1ccc(Cl)cc1 (configuration not stated) | 77.1% (active) |
| CC1(C)CC(=O)C2=C(C1)c1c(ccc3ccccc13)NC2c1cc([N+](=O)[O-])ccc1N1CCOCC1 (configuration not stated) | 71.9% (active) |
| CCOC(=O)C1=C(C)C2C3C(=O)N(c4cccc5ccccc45)C(=O)C3C1(C)C1C(=O)N(c3cccc4ccccc34)C(=O)C21 (configuration not stated) | 13.4% |
| CC(C)C(C(=O)O)n1c(O)c(C2=c3cc(Br)ccc3=NC2=O)sc1=S (configuration not stated) | 95.3% (active) |
| CC1CCc2c(sc(NC(=O)C3CCCCC3C(=O)O)c2C(=O)OC(C)C)C1 (configuration not stated) | 3% |
| CCOC(=O)c1c(NC(=O)C2C3CCC(C3)C2C(=O)O)sc(C)c1-c1ccc(Cl)cc1 (configuration not stated) | 45.9% |
| CCOC(=O)CSc1nc2ccccc2c(=O)n1CC1CCC(C(=O)NCCc2ccccc2)CC1 (configuration not stated) | inactive |
| CCOC(=O)c1cccc(N2C(=O)C3C(C2=O)C2C=CC3C23CC3)c1 (configuration not stated) | 5.1% |
| CCCN(CCC)Cc1c(O)ccc2c(=O)c(Oc3ccc(OC)cc3)c(C(F)(F)F)oc12 | inactive |
| CCCCCCc1cc2c3c(c(=O)oc2cc1OCC(C)=O)CCC3 | 5.4% |
| CCCOC(=O)c1c(NC(=O)C2CCCCC2C(=O)O)sc2c1CCC(C)C2 (configuration not stated) | 23.4% |
| COc1ccc(C(=O)COC(=O)C(CC(C)C)N2C(=O)c3ccccc3C2=O)cc1 (configuration not stated) | inactive |
| CCCN(CCC)CCNC(=O)c1cn(CC(C)C)c(=O)c2cc(OC)c(OC)cc12 | inactive |
| CCCc1cc(-c2n[nH]c(C)c2-c2ccc(C(=O)OCC)o2)c(O)cc1O | 10.6% |
| COc1ccc2c(=O)c(-c3ccccc3OC)c(C(F)(F)F)oc2c1 | inactive |
| CC(C)C(C(=O)Nc1nccs1)N1C(=O)c2ccccc2C1=O (configuration not stated) | 17.3% |
| CN(C)c1ccc(C(c2cc(C(C)(C)C)c(O)c(C(C)(C)C)c2)N2CCOCC2)cc1 (configuration not stated) | 29.2% |
| CCOCCOC(=O)C1=C(C)NC2=C(C(=O)C(C(=O)OC)C(C)C2)C1c1ccc(N(C)C)cc1 (configuration not stated) | 31.5% |
| O=C(O)C1CCCCC1C(=O)N1CCN(C/C=C/c2ccccc2)CC1 (configuration not stated) | inactive |

| SMILES | inhibition |
| --- | --- |
| CCOC(=O)c1c(NC(=O)C2CCCCC2C(=O)O)sc(C)c1-c1ccc(F)cc1 (configuration not stated) | 57.3% |
| CN1C(=O)NC(c2cccc([N+](=O)[O-])c2)C2=C1CC(C)(C)CC2=O (configuration not stated) | inactive |
| CCCc1cc2c(=O)c(-c3nc(C)cs3)coc2cc1OC(C)=O | inactive |
| CCOC(=O)c1c(-c2ccc(F)cc2)csc1NC(=O)C1CCCCC1C(=O)O (configuration not stated) | 35.1% |
| COc1cc(C2C3=C(CC(C)(C)CC3=O)OC3=C2C(=O)CC(C)(C)C3)ccc1OC(=O)c1cccc(C)c1 | 12.3% |
| CC1=C(C(=O)OC2CCCCC2)C(c2cccc(O)c2)C2=C(CC(C)(C)CC2=O)N1 (configuration not stated) | 20.5% |
| Cc1ccc(-n2c3c(c(=O)[nH]c2=O)C(NC(=O)c2ccccc2C)(C(F)(F)F)C(=O)N3)cc1 (configuration not stated) | 10.6% |
| CC(C)(C)c1cc(NS(=O)(=O)c2ccc([N+](=O)[O-])cc2)cc(C(C)(C)C)c1O | 68% (active) |
| O=C(CSc1nc2ccccc2c(=O)n1CC1CCC(C(=O)NCc2ccco2)CC1)NCCC1=CCCCC1 (configuration not stated) | 7.9% |
| CC(C)(C)c1cc(Nc2ccccc2[N+](=O)[O-])cc(C(C)(C)C)c1O | 20.9% |
| COc1ccc(Oc2c(C(F)(F)F)oc3cc(OC(C)C(=O)OCCC(C)C)ccc3c2=O)cc1 (configuration not stated) | 8% |
| COc1ccc(C(C2C(=O)CC(C)(C)CC2=O)C2C(=O)CC(C)(C)CC2=O)cc1COCC(F)(F)F | 34.1% |
| O=C(COc1ccc(Cl)cc1)Oc1ccc2c3c(c(=O)oc2c1)CCC3 | 29.6% |
| CC1(C)CC(=O)C(C(c2ccco2)C2C(=O)CC(C)(C)CC2=O)C(=O)C1 | 30.9% |
| CC(=O)N1c2ccc(S(=O)(=O)N(CC(C)C)CC(C)C)cc2CC1C (configuration not stated) | inactive |
| CCCOC(=O)c1c(NC(=O)C2CCCCC2C(=O)O)sc(C)c1-c1ccc(F)cc1 (configuration not stated) | 17.2% |
| COc1ccc(OC)c(NC(=O)C(C(C)C)N2C(=O)c3ccccc3C2=O)c1 (configuration not stated) | 27.7% |
| CCCCN(C)Cc1c(O)ccc2c(=O)c(-c3ccccc3OC)c(C(F)(F)F)oc12 | 3.4% |
| COC(=O)C1C(=O)C2=C(CC1C)NC(C)=C(C(=O)OCCOC(C)C)C2c1ccc(OC)cc1 (configuration not stated) | 76.1% (active) |
| CCCCNC(=O)C1CCN(S(=O)(=O)N(CC(C)C)CC(C)C)CC1 | inactive |
| CC(=O)c1ccc(N2CCN(C(=O)c3cn(CC(C)C)c(=O)c4c3c3ccccc3n4C)CC2)cc1 | 2.2% |
| COc1cc(C2NC(=O)NC(C)=C2C(=O)OC2CCCCCC2)ccc1O (configuration not stated) | inactive |
| COc1ccc(CNC(=O)CCCCCn2c(SCC(=O)NCC3CCCO3)nc3cc4c(cc3c2=O)OCO4)cc1 (configuration not stated) | 2.8% |

Source: PubChem BioAssay AID362 (NMMLSC, 2006)
